Source: PubChem
NadD inh: blocks S. aureus nicotinate mononucleotide adenylyltransferase; 360,000 compounds, 0.78% hits; purified NadD enzyme, colorimetric absorbance read-out; inhibition, % at 20 µM; in the data active means inhibition above about 26%
PP1 counter: PP1-alpha (human) inhibition in PP5 counter-screen; purified PP1alpha, OMFP fluorescence; inhibition, % at 6.7 µM; AID 2235; 320,000 compounds, 0.9% hits;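 active means inhibition above the mean inhibition of all tested compounds plus 3 SD, computed separately for each screening campaign, cut at about 15% in these data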
Granule exo inh: lytic granule exocytosis inhibition | TALL-104 LAMP-1 surface exposure, flow cytometry; cells stimulated with thapsigargin and PMA | inhibition, % at 10 µM | 360,000 compounds, 0.66% hits | AID 651702;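 active means inhibition above about 55%, limit read from the data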
B2AR ag: human beta-2 adrenergic receptor agonism by FAP; P07550; Am2.2-beta2AR cells, FAP receptor internalization, flow cytometry; response, % (test concentration not listed); 340,000 compounds, 0.43% hits;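 active means response above a set limit, near 3 SD of response in nonfluorescent compounds, cut at about 42% in these data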
Target sequence (P07550 whole entry, looked up): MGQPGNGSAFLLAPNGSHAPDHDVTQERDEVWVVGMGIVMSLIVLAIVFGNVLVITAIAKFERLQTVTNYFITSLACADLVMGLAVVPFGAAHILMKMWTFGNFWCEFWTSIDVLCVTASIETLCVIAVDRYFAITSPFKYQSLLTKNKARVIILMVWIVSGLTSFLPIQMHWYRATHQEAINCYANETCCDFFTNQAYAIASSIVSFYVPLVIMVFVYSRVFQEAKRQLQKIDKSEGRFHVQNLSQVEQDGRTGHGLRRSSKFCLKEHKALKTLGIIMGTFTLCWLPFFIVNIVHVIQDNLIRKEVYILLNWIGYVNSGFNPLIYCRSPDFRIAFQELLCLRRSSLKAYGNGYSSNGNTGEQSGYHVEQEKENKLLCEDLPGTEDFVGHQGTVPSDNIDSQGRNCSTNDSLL
GRK2 aptamer HTS: blocks RNA aptamer binding to human GRK2; P25098; 330,000 compounds, 0.59% hits; AID 488847; inhibition of aptamer binding, % at 10 µM; bead flow cytometry, FAM-aptamer displacement from GRK2;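 active means inhibition of aptamer binding above 40%, roughly 3 SD of noise, on plates passing a quality check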;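 further: median bead fluorescence of bound FAM aptamer so fluorescent compounds give negative values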
PP1 inh confirm: human PP1 phosphatase inhibition, confirmation; shares compounds with PP1 counter; purified PP1alpha, OMFP substrate fluorescence; inhibition, % at 6.7 µM; 1,900 compounds, 52% hits;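 active means mean PP1 inhibition above a set limit taken from the earlier primary screen, cut at about 15% in these data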
PP5 inh counter: counter-screen for PP1 inhibitors: human PP5 phosphatase inhibition; shares compounds with PP1 counter; purified PP5c, OMFP fluorescence; inhibition, % at 6.7 µM; 1,900 compounds, 4% hits; AID 2360;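 active means mean PP5 inhibition over triplicate wells above about 9.5% taken from the earlier PP1 screen, limit read from the data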
Starred values were filed as active, the others as inactive; / = not tested or not shown. Most compounds without a hit are left out; they make up all but 2.9% or so of the library.

SMILES	NadD inh	PP1 counter	Granule exo inh	B2AR ag	GRK2 aptamer HTS	PP1 inh confirm	PP5 inh counter
C#CCOCCOCCOCCNc1nc(N2CCN(C(=O)[C@H](Cc3cc4ccccc4[nH]3)n3cc([C@@H](N)C(C)CC)nn3)CC2)nc(N2CCN(C(=O)[C@H](Cc3cc4ccccc4[nH]3)n3cc([C@@H](N)Cc4ccc(O)cc4)nn3)CC2)n1 (some centres not stated)	/	83.8*	/	/	0.0	78.0*	5.4
Cc1cc(-c2nnc3n2N=C(c2ccc(-c4ccccc4)cc2)CS3)n[nH]1	26.9	34.3*	21.5	0.4	1.0	22.6*	-0.6
N#CC1=C(N)SC(N)=C(C#N)C1c1ccc(C(F)(F)F)cc1	/	39.2*	/	/	5.0	3.6	-4.9
COc1ccc(COc2cc(-c3cccc(OC)c3)nc3ccc(NC(=O)c4cccnc4)cc23)cc1	5.8	0.3	-12.9	30.4	0.0	/	/
COC(=O)C(NC(=O)CCc1nnc2ccc(N3CCC(C)CC3)nn12)C(C)C (configuration not stated)	-6.3	30.6*	-1.2	5.8	0.0	-3.9	-1.6
COc1cccc(/C=N/Nc2ncnc3scc(-c4ccccc4)c23)c1O	15.5	25.9*	11.7	16.1	1.0	31.6*	6.0
Cc1ccc2nc(/N=C(\N)NC(=O)NC3CCCCC3)nc(C)c2c1	-0.7	21.7*	-1.0	1.9	0.0	33.1*	0.8
Cc1cccc(OCCC(=O)Nc2ccc(N3CCOCC3)cc2N2CCOCC2)c1	1.7	1.5	11.5	-0.3	0.0	/	/
N#Cc1ccccc1NC(=O)COc1ccccc1C(=O)Nc1ccccc1	-5.4	/	-2.6	4.6	2.0	/	/
CC(=O)OCCCNc1cc(SCc2ccco2)c2nonc2c1[N+](=O)[O-]	6.4	3.6	-2.2	37.0	4.0	/	/
O=C1c2cccc3c([N+](=O)[O-])ccc(c23)C(=O)N1CCc1ccccn1	-4.9	-1.4	19.1	-0.5	0.0	/	/
C[C@@H]1CN([C@@H](C)CO)C(=O)c2cc(Br)cnc2O[C@H]1CN(C)Cc1ccccc1C(=O)O	-1.5	/	0.7	/	/	/	/
CCOc1ccc(CNC(=O)CCn2c(=O)oc3ccccc32)cc1	-2.7	23.3*	-5.7	-2.8	0.0	-4.4	-4.5
Cc1c(CCOC(=O)CC23CC4CC(CC(C4)C2)C3)sc[n+]1CC(=O)c1ccccc1	5.0	25.7*	18.2	21.4	0.0	-5.5	-1.2
CCOC(=O)C1CCN(c2cc(=O)n(Cc3ccc(F)cc3)c(=O)[nH]2)CC1	4.7	2.6	-7.3	0.9	1.0	/	/
Cc1ccc(NC(=O)CCn2c(=O)[nH]c3ccsc3c2=O)cc1	-2.2	5.2	-4.2	-17.1	0.0	/	/
NC(=O)c1nn(-c2ccccc2)nc1NC(=O)CN1CCCCC1	-3.7	47.4*	-0.6	-7.8	3.0	-5.0	-6.2
CC1=NN(c2ccccc2)C(=O)/C1=C/C=C/C=C/N(C)C	5.6	3.4	-3.0	-0.8	8.0	/	/
COc1ccccc1NC(=O)C(C)N(C)CC(=O)Nc1cccc2ccccc12 (configuration not stated)	3.8	/	5.2	3.2	1.0	/	/
COc1ccc(CN2C(=O)c3cccnc3C2Nc2cc(Cl)ccc2OC)cc1 (configuration not stated)	24.0	27.0*	0.6	-2.2	0.0	26.0*	-1.6
C=CCOc1ccc(CN(C)CC(O)COc2cccc3ccccc23)cc1 (configuration not stated)	-7.6	5.7	-7.6	16.8	0.0	/	/
CCC(=O)N(C)C[C@H]1Oc2cc(-c3ccccc3F)ccc2S(=O)(=O)N([C@H](C)CO)C[C@H]1C	3.4	/	-0.8	/	/	/	/
CCN(CC(=O)NCc1cccs1)C(=O)/C=C/c1cccc(Cl)c1Cl	-0.8	-1.8	-1.6	4.1	0.0	/	/
CCOc1ccc(S(=O)(=O)NCc2ccc(OC)cc2)c2cccnc12	-0.3	67.9*	7.9	-14.1	6.0	-1.3	2.0
CCOc1ccc(-n2c(O)c(/C=N/NC(=O)C3COc4ccccc4O3)c3ccccc3c2=O)cc1 (configuration not stated)	23.4	23.5*	-1.3	-10.1	2.0	28.2*	-6.0
SMILES	NadD inh	PP1 counter	Granule exo inh	B2AR ag	GRK2 aptamer HTS	PP1 inh confirm	PP5 inh counter
c1cc2c3c(cccc3c1)NC1(CCCCCC1)N2	15.7	20.6*	9.5	12.1	2.0	21.2*	7.0
CCN(CC)C(=O)c1c2c(nc3ccccc13)-c1ccccc1CC2	7.5	-2.6	-3.6	0.9	1.0	/	/
COc1ccc(C)cc1NC(=O)c1cc2c(s1)CCC2	-2.9	18.1*	7.7	-4.7	0.0	-1.1	-2.3
COc1ccc2nc(NC(=O)CSC(C)C(=O)Nc3cc(C)on3)sc2c1 (configuration not stated)	-6.6	-5.3	8.2	0.5	0.0	/	/
O=C(c1cc(-c2ccco2)on1)N1CCN(C(c2ccccc2)c2ccccc2)CC1	17.7	19.4*	9.5	12.1	0.0	6.9	-1.1
CCCCCCCCCCC[N+](C)(C)CC/C=C1/c2ccccc2Sc2ccc(Cl)cc21	15.9	38.9*	-9.4	0.0	0.0	9.4	2.3
Cc1cc(/C=N/n2cnnc2)c(C)n1-c1ccc(OCc2ccc(F)cc2)cc1	4.4	19.1*	1.8	0.1	0.0	10.0	1.2
Clc1ccc(N=c2ssnc2Cl)cc1	27.7	19.3*	82.4*	0.6	0.0	1.1	-1.5
COc1c(N2CCN(C(=S)NC3CC4CCC3C4)C(C)C2)c(F)cc2c(=O)c(C(=O)O)cn(C3CC3)c12 (configuration not stated)	5.9	21.4*	0.4	3.9	0.0	38.0*	-5.2
O=C(C1CCN(Cc2cn[nH]c2-c2ccc(F)cc2F)CC1)N1CCOCC1	-2.4	42.7*	-0.4	0.3	0.0	-2.6	-1.2
CC(C)CNC(=O)C1CCN(c2ccc(S(=O)(=O)N3CCOCC3)cc2Cl)CC1	-3.0	27.5*	4.3	-4.2	0.0	-2.4	-0.4
CC(C)C(=O)NC(=S)Nc1c(Cl)ccc2nsnc12	-4.8	-1.3	-3.4	-0.3	2.0	/	/
CCNC(=S)N/N=C/c1cccs1	5.5	37.5*	3.5	-7.5	2.0	-3.1	-4.7
CCCNC(=O)C(Cc1ccccc1F)NC(=O)c1ccc(C#N)cc1 (configuration not stated)	-10.1	-4.3	-3.2	-1.4	9.0	/	/
c1ccc(CCNc2nc(-c3ccccn3)nc3ccccc23)cc1	11.2	29.2*	8.2	0.7	0.0	49.6*	-4.5
N#CC1(c2ccccc2)CCC(=NO)CC1 (configuration not stated)	3.0	-2.1	-2.3	7.6	6.0	/	/
